Reference: PubChem BioAssay AID1851 (National Center for Advancing Translational Sciences (NCATS), 2009)
Several values for one entry are separate records, joined by “and”; a condition that tells them apart may be missing. Identical values can stand only once. Out of some 16,000 compounds screened, about 2,600 (16%) were called active. Another 20% or so got no clear call; they are omitted. The call rests on the fitted dose curve; in most records, active means well fitted curve in the direction sought with a large enough effect; inconclusive means small, poorly fitted or top-dose-only effect, or effect the other way; inactive means no such curve, though single readings can be large or run the other way. These entries were drawn from the full list.

target: Cytochrome P450 2D6 (Homo sapiens) (UniProt P10635); assay: Cytochrome panel assay with activity outcomes; conditions: recombinant CYP, pro-luciferin dealkylation, luminescence, p450-cyp2d6; series mostly up to 57.1 µM; activity, negative = inhibition: at the top concentration
On the % scale 0 is the no-effect control and ±100 the full control effect.

Cytochrome P450 2D6 (Homo sapiens), sequence (P10635 whole entry, looked up): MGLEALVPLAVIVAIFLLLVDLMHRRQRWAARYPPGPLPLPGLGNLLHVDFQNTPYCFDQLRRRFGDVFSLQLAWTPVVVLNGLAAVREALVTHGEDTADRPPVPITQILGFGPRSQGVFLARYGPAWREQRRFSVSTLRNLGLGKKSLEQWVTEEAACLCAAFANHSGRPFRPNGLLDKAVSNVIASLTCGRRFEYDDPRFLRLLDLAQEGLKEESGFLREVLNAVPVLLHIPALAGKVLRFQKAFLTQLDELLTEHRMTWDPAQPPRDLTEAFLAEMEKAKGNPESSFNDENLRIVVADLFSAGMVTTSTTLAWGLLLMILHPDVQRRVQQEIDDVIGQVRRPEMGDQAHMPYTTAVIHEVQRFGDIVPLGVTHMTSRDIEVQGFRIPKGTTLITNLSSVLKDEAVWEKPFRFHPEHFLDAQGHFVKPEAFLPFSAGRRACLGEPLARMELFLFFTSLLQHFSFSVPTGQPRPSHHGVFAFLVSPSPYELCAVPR

| Compound | activity, negative = inhibition | AC50 |
| --- | --- | --- |
| COc1cc(C=O)ccc1OCCCOc1ccccc1C(=O)O | 14.2% (inactive) | – |
| Nc1nc(N)c2nn(-c3ccc(C(=O)O)cc3)nc2n1 | -6.74% [at 11.4 µM] (inactive) | – |
| Cn1c(=O)c2c(nc(Cc3ccccc3)n2CC(=O)O)n(C)c1=O | 3.84% [at 11.4 µM] (inactive) | – |
| COC(=O)[C@H]1C[C@@H]1[C@H](NC(=O)Oc1ccc(F)cc1)c1ccccc1 | -5.03% (inactive) | – |
| N[C@H](C(=O)O)c1ccc(C(=O)O)c(O)c1 | 6.68% (inactive) | – |
| Cc1cccc(NC(=S)NC(=O)CCc2ccccc2)c1 | -17.4% (inactive) | – |
| CC(=O)NNC(=O)CCC(=O)Nc1ccccc1 | -4.27% (inactive) | – |
| CCOc1ccc(C(=O)O)cc1OC | 14.4% (inactive) | – |
| O=C(CNc1cccc(Cl)c1)c1ccc(Cl)cc1 | – | 0.447 µM (active) |
| CN1CC[C@@]2(CCCN(C(=O)c3cccn3C)C2)C1 | -2.76% (inactive) | – |
| CCc1ccc(-c2cc(C(=O)NCc3ccco3)c3ccccc3n2)s1 | -21.5% (inactive) | – |
| CCOC(=O)c1cnn(CCOC(=O)C(C)(C)C)c1NC(=O)C(C)(C)C | -4.94% (inactive) | – |
| COc1ccc(O[C@H]2C=C[C@@H](c3ccccc3)O[C@@H]2CON=C(C)C)cc1 | -3.07% [at 11.4 µM] (inactive) | – |
| COCCOC(=O)C1=C(C)NC(=O)N(C(C)=O)C1c1ccc(Cl)cc1 (configuration not stated) | 1.76% (inactive) | – |
| CC(C)OCCCN1CN(S(=O)(=O)c2cccc(Cl)c2)c2nc3ccccc3nc21 | -18.4% (inactive) | – |
| C=CC[C@@H]1C=C[C@H](O/N=C\[C@@H](C)[C@H](OCc2ccccc2)C(C)C)[C@H](CO)O1 | -3.33% [at 11.4 µM] (inactive) | – |
| O=C(c1ccco1)N1CCC2(CC1)CN(Cc1cc(C(F)(F)F)cc(C(F)(F)F)c1)C2 | – | 6.31 µM (active) |
| NCCCCN | 0.962% (inactive) | – |
| CS(=O)(=O)Nc1cccc(-c2nc(N3CCOCC3)c3ccccc3n2)c1 | -11.6% (inactive) | – |
| O=C(/C=C/c1ccc(Cl)cc1)NCCN1CCOCC1 | -7.23% (inactive) | – |
| CC1CCCN(CC(O)COCC2COc3ccccc3O2)C1 (configuration not stated) | – | 2.51 µM (active) |
| CN1CCCN(C)C1c1cc([N+](=O)[O-])ccc1O | -9.66% [at 11.4 µM] (inactive) | – |
| O=C(N/N=C/c1ccc(Sc2nc3ccccc3s2)c([N+](=O)[O-])c1)c1ccccn1 | 4.06% (inactive) | – |
| CCOC(=O)c1ccc(-c2ccc(CO)o2)cc1 | -15% (inactive) | – |
| COc1ccccc1-c1cncnc1NCc1ccccc1 | – | 15.8 µM (active) |
| O=C(N/N=C\c1cn(-c2ccccc2)nc1-c1ccccc1)c1ccc(Br)o1 | 11.4% (inactive) | – |

| Compound | activity, negative = inhibition | AC50 |
| --- | --- | --- |
| O=C(Nc1cccc2ncccc12)c1cccc(F)c1 | -5.82% (inactive) | – |
| COC(=O)C1=C(N)Oc2cc(C)n(CC3CCCO3)c(=O)c2C1c1ccccc1OC (configuration not stated) | 0.229% (inactive) | – |
| Cc1ccc(S(=O)(=O)N[C@H]2COC(=O)[C@H](C)COC(=O)[C@H](C)NC(=O)C/C=C\[C@H]2C)cc1 | 12.2% [at 11.4 µM] (inactive) | – |
| CCCNC(=S)Nc1ccc(Br)cc1 | -5.15% (inactive) | – |
| CCCC(=O)Nc1cccc(Oc2nc(C)cc(C)c2C#N)c1 | -2.28% (inactive) | – |
| CN1CCN(c2ncc3nc(-c4ccc(Cl)cc4)c(=O)n(CCC#N)c3n2)CC1 | 4.88% (inactive) | – |
| N[C@H](CCC(=O)NCS(=O)(=O)O)C(=O)O | 4.98% (inactive) | – |
| CCOC(=O)N1CCN(C(=O)CSCc2nc(-c3ccccc3F)oc2C)CC1 | 6.39% (inactive) | – |
| Cc1ccccc1C(=O)NC(=S)NCC(=O)c1ccccc1 | 8.23% (inactive) | – |
| CN1CCN(S(=O)(=O)c2cc([N+](=O)[O-])ccc2N2CCCCCC2)CC1 | -22.5% (inactive) | – |
| O=c1n(-c2ccccc2)c(=O)n2n1CC[C@H]1/C(=N\OC[C@@H](O)COCc3ccco3)[C@H]3O[C@@H]3[C@@H](O)[C@@H]12 | 0.6% [at 11.4 µM] (inactive) and 20% [at 11.4 µM] (inactive) | – |
| O=C(NNC(=O)c1ccncc1)c1ccncc1 | -4.63% [at 11.4 µM] (inactive) | – |
| CCCCC(=O)Nc1sc2c(c1C(=O)OCC)CCC(C=O)=C2Cl | -29.2% (inactive) | – |
| COc1ccc(NC(=O)N2CC[C@@]3(CCCN(C(=O)c4cc(C(F)(F)F)cc(C(F)(F)F)c4)C3)C2)cc1 | 7.53% (inactive) | – |
| O=C1O[C@H](CN2CCOCC2)CN1/N=C\c1ccc([N+](=O)[O-])o1 | -18.9% [at 25.6 µM] (inactive) | – |
| COc1ccc2[nH]cc(CCNc3ncncc3-c3ccc(C(=O)N(C)C)cc3)c2c1 | – | 15.8 µM (active) |
| Nc1c2c(=O)oc(-c3ccccc3)cc2nn1-c1ccccc1 | – | 5.01 µM (active) |
| COc1ncc2nc(-c3cn(C)c4ccccc34)c(=O)n(C)c2n1 | 3.38% (inactive) | – |
| C#CCCCO/N=C1/[C@H]2O[C@@H]2[C@@H](O)[C@H]2[C@H]1CCn1c(=O)n(Cc3cc4c(cc3Cl)OCO4)c(=O)n12 | -0.473% [at 11.4 µM] (inactive) | – |
| COCCN(C(=O)Nc1ccc(OC)cc1OC)C1CCN(C(C)=O)CC1 | -19.1% (inactive) | – |
| Cc1oc(=O)c(NC(=O)c2ccccc2)cc1C(=O)c1ccccc1 | -15.9% (inactive) | – |
| COc1ccc2[nH]cc(CCNc3ncncc3-c3ccccc3Cl)c2c1 | – | 0.631 µM (active) |
| CC(C)NC(=O)N1CCCC2(CCN(S(=O)(=O)c3ccccc3)CC2)C1 | – | 0.316 µM (active) |
| Cc1cccc2c(SCC(=O)NCC3CCCO3)nc(-c3ccc(F)cc3)nc12 (configuration not stated) | -24.8% (inactive) | – |
| COc1ccc2cc3cc(C(=O)Nc4ccc5c(c4)OCO5)oc3nc2c1 | -26.3% (inactive) | – |
| CCOC(=O)c1c(O)[nH]c(=O)c(CC)c1C | -17.9% [at 11.4 µM] (inactive) | – |

| Compound | activity, negative = inhibition | AC50 |
| --- | --- | --- |
| Cc1ccc(CNC(=O)Cc2csc(Nc3nc(=S)[nH]c4ccccc34)n2)cc1 | -28.3% (inactive) | – |
| N=C(N)C(N=Nc1ccccc1)C(=N)N (configuration not stated) | -0.561% [at 11.4 µM] (inactive) | – |
| CCCCCCC/C=C\CCCCCCCCC(=O)O | -11% (inactive) | – |
| Cc1nc2cnc(Oc3ccccc3)nc2n(CCc2ccccc2)c1=O | 8.49% (inactive) | – |
| CCC(=O)NC(=S)Nc1ccc(NC(=O)COc2ccc(Cl)cc2Cl)cc1 | -6.84% (inactive) | – |
| CC(C)(C)c1ccc(C(=O)c2c[nH]c(C(=O)NCCCn3ccnc3)c2)cc1 | – | 5.01 µM (active) |
| Cc1cccc(NC(=O)Cn2c(=O)n3nc(CCn4nc(C)cc4C)nc3c3ccccc32)c1 | – | 14.1 µM (active) |
| COc1cccc(CNC(=O)CCNC(=O)Cn2ccc3ccccc3c2=O)c1 | -19.9% (inactive) | – |
| CSc1nc(Oc2ccc(=O)[nH]n2)nc(N(C)C)n1 | -21.1% (inactive) | – |
| COc1ccc(CC(=O)NC(=S)Nc2ccc(S(=O)(=O)NC(C)(C)C)cc2)cc1 | 17.1% (inactive) | – |
| O=C1NC(=O)C(c2ccccc2)(c2ccccc2)N1 | 3.16% (inactive) | – |
| COc1ccc2[nH]cc(CCNc3cc(-c4ccccc4C)ncn3)c2c1 | – | 7.94 µM (active) |
| COC(=O)[C@H]1C[C@@H]1[C@H](NC(=O)c1cnccn1)c1ccccc1 | -5.05% (inactive) | – |
| COC(=O)CSc1nc(C)cc(C(F)(F)F)c1C#N | 15.4% (inactive) | – |
| COc1ncc2nc(-c3cc(F)cc(F)c3)c(=O)n(C[C@H]3CCCO3)c2n1 | -6.6% (inactive) | – |
| C/C(CCN1CCCCc2nc(C)c(C)cc21)=N\OC[C@@H](C)[C@H](OCc1ccccc1)C(C)C | -1.58% [at 11.4 µM] (inactive) | – |
| O=C(c1ccco1)N1CCC[C@@]2(CCN(Cc3ccccc3)C2)C1 | – | 2 µM (active) |
| O=c1c2ccccc2nc2n1C(CSc1ccc(F)cc1)CN2 (configuration not stated) | 0.0903% (inactive) | – |
| CCN1C(=O)[C@@H]2[C@H]3C(=CC[C@@H]2C1=O)C1(OCCCO1)[C@H]1O[C@@H]1[C@H]3O | -15.6% [at 11.4 µM] (inactive) | – |
| COC(=O)c1ccc(Oc2coc3cc(OCc4cnn(-c5ccccc5)c4)ccc3c2=O)cc1 | 7.36% (inactive) | – |
| CN1CCN(c2ncc3nc(-c4cn(C)c5ccccc45)c(=O)n(C)c3n2)CC1 | 11.6% (inactive) | – |
| COc1cccc(Cn2c(=O)cnc3cnc(OC)nc32)c1 | -20.5% (inactive) | – |
| Cc1ccc(C(=O)NCCCN2CCOCC2)cc1N1CCCC1=O | -4.62% (inactive) | – |
| CC1(C)OC(=O)C(=CNCC(O)c2ccccc2)C(=O)O1 (configuration not stated) | 19.5% (inactive) | – |
| CS(=O)(=O)N1CCCC(C(=O)N2CCc3ccccc3C2)C1 (configuration not stated) | – | inactive |
| CN(C(=O)c1cnc(N2CCN(c3ncccn3)CC2)c2ccccc12)c1ccc(Cl)cc1 | – | 12.6 µM (active) |

| Compound | activity, negative = inhibition | AC50 |
| --- | --- | --- |
| O=c1nc(N2CCCCCC2)nc(N2CCCCCC2)[nH]1 | -8.94% (inactive) | – |
| CCCOc1ccc(C(=O)NNC(=S)NC(=O)c2cc(-c3ccccc3)nc3ccccc23)cc1 | 3.87% (inactive) | – |
| C#CCCCO/N=C1/C[C@@H](O)[C@@H](O)[C@@H]2[C@@H]3C(=O)N([C@@H](C)c4ccccc4)C(=O)[C@H]3CC[C@@H]12 | -9.9% [at 11.4 µM] (inactive) | – |
| Cc1ccc(OCCCC(=O)N2CCOCC2)cc1 | 3.91% (inactive) | – |
| O=C(O)C12CC3(C(=O)O)CC(C(=O)O)(CC(C(=O)O)(C1)C3=O)C2=O | -4.61% [at 11.4 µM] (inactive) | – |
| COc1ccc(-c2cc(=O)c3c(O)cc(O)cc3o2)cc1 | – | 12.6 µM (active) |
| CCOc1cccc(/C(O)=C2/C(=O)C(=O)N(Cc3cccnc3)C2c2ccco2)c1 (configuration not stated) | 7.28% (inactive) | – |
| Cc1cc(C)cc(C(=O)N(NC(=O)Nc2ccc(Cl)cc2)C(C)(C)C)c1 | -12.7% (inactive) | – |
| CO[C@H]1[C@H](O[C@H]2O[C@@H](C)[C@@H](O[C@@H]3C[C@](C)(O)[C@H](OC(=O)CC(C)C)[C@H](C)O3)[C@@H](N(C)C)[C@@H]2O)[C@@H](CC=O)C[C@@H](C)[C@@H](O)/C=C\C=C/C[C@@H](C)OC(=O)C[C@H]1OC(C)=O | 3.01% [at 25.6 µM] (inactive) | – |
| COCCCCC(=NOCCN)c1ccc(C(F)(F)F)cc1 | – | 3.98 µM (active) |
| Cn1c(-c2ccc(F)cc2)cnc1NCc1cccc(F)c1 | – | 0.0562 µM (active) |
| CC(=O)OC[C@@H]1O[C@H](C/C=N\OC[C@@H](O)COCc2ccco2)C=C[C@@H]1OC(C)=O | -5.26% [at 11.4 µM] (inactive) | – |
| Fc1ccc(-c2ccnc3nc(N4CCOCC4)nn23)cc1 | -4.82% (inactive) | – |
| CC(C)(CC(=O)Nc1ccccc1)C(=O)O | 8.43% [at 11.4 µM] (inactive) | – |
| CCNC(=S)NNC(=O)Cc1ccccc1 | 9.05% (inactive) | – |
| CN1CCN(c2ccnc(-c3cccc(NS(C)(=O)=O)c3)n2)CC1 | -0.74% (inactive) | – |
| Cc1ccc(C(=O)NC(=S)Nc2cc(C(F)(F)F)ccc2Cl)cc1 | -4.63% (inactive) | – |
| CO[C@H]1COC(=O)[C@H](C)NC(=O)C/C=C\[C@@H](C)[C@H](OC)COC(=O)[C@@H](OCc2ccccc2)/C=C\[C@@H]1C | 3.57% [at 11.4 µM] (inactive) | – |
| CC1(C)Cc2c(sc3nc(SCC(=O)NCc4ccccc4)n(-c4ccccc4)c(=O)c23)CS1 | – | 3.55 µM (active) |
| COc1cc(N=c2ssnc2Cl)cc(OC)c1OC | – | 3.16 µM (active) |
| O=C1[C@H]2[C@H]3[C@H](O)[C@H](O)C/C(=N/OC[C@@H](O)COCc4ccco4)[C@H]3CC[C@@H]2C(=O)N1C[C@@H]1CCCO1 | 14.8% [at 11.4 µM] (inactive) | – |
| CCC/C=C(\CCC)C(NS(=O)(=O)c1cccc2cccnc12)c1ccc(C(=O)OC)cc1 (configuration not stated) | -12% (inactive) | – |
| CCOC(=O)NC(NC(=O)OCC)C(=O)c1ccc(F)cc1 | 3.08% (inactive) | – |
| CCCNC(=O)OC[C@@H]1O[C@H](CCO/N=C(\C)CCN2CCc3nc(CC)c(CC)cc3C2)C=C[C@@H]1Oc1ccc(OC)cc1 | -13.6% [at 11.4 µM] (inactive) | – |
